Out of some 5,500 compounds screened, about 2,000 (36%) were called active. Inconclusive results (about 18%) are left out. Cut-off read from the data, not from the text of the source: active = normalized growth mostly below about 0.91 (no sharp cut-off); inconclusive = no clear call, values can overlap the other calls; inactive = mostly above about 0.92. This is one part of the list.
Assay: chemical genetic growth profiling, strain panel (AID 1159580);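 note: tested at 20 µM; growth read once vehicle control cultures reached saturation at 30 °C; 1 = growth at the plate median or of vehicle wells; lower values mean less growth of the strain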
Details: growth OD

Measured: normalized growth

CCOP(=S)(OCC)Oc1cc(C)nc(C(C)C)n1
inactive: S. cerevisiae deletion strains, locus YAL013W, strain DEP1, active compounds read low 0.978 | S. cerevisiae deletion strains, locus YBR021W, strain FUR4, active compounds read low 1.03 | S. cerevisiae deletion strains, locus YBR229C, strain ROT2, active compounds read low 0.955 | S. cerevisiae deletion strains, locus YCL029C, strain bik1, active compounds read low 0.985 | S. cerevisiae deletion strains, locus YDL035C, strain GPR1, active compounds read low 0.946 | S. cerevisiae deletion strains, locus YDL074C, strain BRE1, active compounds read low 0.901 | S. cerevisiae deletion strains, locus YDL101C, strain DUN1, active compounds read low 0.96 | S. cerevisiae deletion strains, locus YDL134C, strain PPH21, active compounds read low 0.995 | S. cerevisiae deletion strains, locus YDL185W, strain tfp1, active compounds read low 0.972 | S. cerevisiae deletion strains, locus YDL192W, strain arf1, active compounds read low 0.985 | S. cerevisiae deletion strains, locus YDR101C, strain arx1, active compounds read low 1 | S. cerevisiae deletion strains, locus YDR150W, strain NUM1, active compounds read low 0.984 | S. cerevisiae deletion strains, locus YDR162C, strain NBP2, active compounds read low 0.976 | S. cerevisiae deletion strains, locus YDR318W, strain mcm21, active compounds read low 0.98 | S. cerevisiae deletion strains, locus YDR388W, active compounds read low 0.991 | S. cerevisiae deletion strains, locus YDR502C, strain sam2, active compounds read low 0.994 | S. cerevisiae deletion strains, locus YEL061C, strain CIN8, active compounds read low 0.989 | S. cerevisiae deletion strains, locus YER110C, active compounds read low 0.981 | S. cerevisiae deletion strains, locus YER155C, strain BEM2, active compounds read low 0.996 | S. cerevisiae deletion strains, locus YER167W, strain BCK2, active compounds read low 0.99 | S. cerevisiae deletion strains, locus YGL078C, strain dbp3, active compounds read low 0.995 | S. cerevisiae deletion strains, locus YGL086W, strain mad1, active compounds read low 0.989 | S. cerevisiae deletion strains, locus YGL248W, strain PDE1, active compounds read low 0.961 | S. cerevisiae deletion strains, locus YGR078C, strain PAC10, active compounds read low 0.976 | S. cerevisiae deletion strains, locus YGR135W, strain pre9, active compounds read low 0.995 | S. cerevisiae deletion strains, locus YGR229C, strain SMI1, active compounds read low 0.991 | S. cerevisiae deletion strains, locus YGR252W, strain gcn5, active compounds read low 0.998 | S. cerevisiae deletion strains, locus YHR030C, strain SLT2, active compounds read low 0.988 | S. cerevisiae deletion strains, locus YHR079C, strain IRE1 (second series), active compounds read low 0.994 | S. cerevisiae deletion strains, locus YHR094C, strain hxt1, active compounds read low 0.996 | S. cerevisiae deletion strains, locus YHR129C, strain ARP1, active compounds read low 0.977 | S. cerevisiae deletion strains, locus YHR200W, strain rpn10, active compounds read low 0.993 | S. cerevisiae deletion strains, locus YIL066C, strain RNR3, active compounds read low 0.979 | S. cerevisiae deletion strains, locus YIL073C, strain SPO22, active compounds read low 1.01 | S. cerevisiae deletion strains, locus YIL125W, strain kgd1, active compounds read low 0.993 | S. cerevisiae deletion strains, locus YIR030C, strain dcg1, active compounds read low 0.995 | S. cerevisiae deletion strains, locus YJL095W, strain BCK1, active compounds read low 0.973 | S. cerevisiae deletion strains, locus YJL134W, strain LCB3, active compounds read low 0.982 | S. cerevisiae deletion strains, locus YJL168C, strain set2, active compounds read low 0.987 | S. cerevisiae deletion strains, locus YJL187C, strain SWE1 (second series), active compounds read low 0.978 | S. cerevisiae deletion strains, locus YJR043C, strain POL32, active compounds read low 0.991 | S. cerevisiae deletion strains, locus YJR075W, strain HOC1, active compounds read low 0.977 | S. cerevisiae deletion strains, locus YKL009W, strain mrt4, active compounds read low 0.949 | S. cerevisiae deletion strains, locus YKL068W, active compounds read low 0.993 | S. cerevisiae deletion strains, locus YKL085W, strain MDH1 (second series), active compounds read low 0.988 | S. cerevisiae deletion strains, locus YKL085W, strain MDH1, active compounds read low 0.988 | S. cerevisiae deletion strains, locus YKL190W, strain CNB1, active compounds read low 0.993 | S. cerevisiae deletion strains, locus YKR001C, strain vps1, active compounds read low 0.999 | S. cerevisiae deletion strains, locus YLR039C, strain RIC1, active compounds read low 0.966 | S. cerevisiae deletion strains, locus YLR058C, strain SHM2, active compounds read low 0.971 | S. cerevisiae deletion strains, locus YLR102C, strain apc9, active compounds read low 0.987 | S. cerevisiae deletion strains, locus YLR262C, strain YPT6, active compounds read low 0.946 | S. cerevisiae deletion strains, locus YLR268W, strain sec22, active compounds read low 0.993 | S. cerevisiae deletion strains, locus YLR330W, strain CHS5, active compounds read low 0.989 | S. cerevisiae deletion strains, locus YLR342W, strain FKS1 (second series), active compounds read low 0.975 | S. cerevisiae deletion strains, locus YLR371W, strain rom2, active compounds read low 0.995 | S. cerevisiae deletion strains, locus YLR418C, strain cdc73, active compounds read low 0.959 | S. cerevisiae deletion strains, locus YML016C, strain PPZ1, active compounds read low 0.993 | S. cerevisiae deletion strains, locus YML032C, strain rad52, active compounds read low 0.989 | S. cerevisiae deletion strains, locus YML124C, strain tub3, active compounds read low 0.998 | S. cerevisiae deletion strains, locus YMR078C, strain ctf18, active compounds read low 0.991 | S. cerevisiae deletion strains, locus YMR223W, strain ubp8, active compounds read low 0.988 | S. cerevisiae deletion strains, locus YMR263W, strain SAP30, active compounds read low 0.98 | S. cerevisiae deletion strains, locus YMR307W, strain GAS1, active compounds read low 0.976 | S. cerevisiae deletion strains, locus YNL067W, strain RPL9B, active compounds read low 0.972 | S. cerevisiae deletion strains, locus YNL128W, strain TEP1, active compounds read low 0.957 | S. cerevisiae deletion strains, locus YNL153C, strain GIM3, active compounds read low 0.984 | S. cerevisiae deletion strains, locus YNL233W, strain BNI4, active compounds read low 0.984 | S. cerevisiae deletion strains, locus YNL250W, strain rad50, active compounds read low 0.984 | S. cerevisiae deletion strains, locus YNL271C, strain bni1, active compounds read low 0.992 | S. cerevisiae deletion strains, locus YNL298W, strain CLA4, active compounds read low 0.995 | S. cerevisiae deletion strains, locus YNL307C, strain MCK1, active compounds read low 0.998 | S. cerevisiae deletion strains, locus YNL322C, strain KRE1, active compounds read low 0.978 | S. cerevisiae deletion strains, locus YNR052C, strain pop2, active compounds read low 0.99 | S. cerevisiae deletion strains, locus YOL006C, strain TOP1, active compounds read low 0.967 | S. cerevisiae deletion strains, locus YOL012C, strain htz1 0.881 | S. cerevisiae deletion strains, locus YOL147C, strain pex11, active compounds read low 0.998 | S. cerevisiae deletion strains, locus YOR061W, strain CKA2, active compounds read low 0.967 | S. cerevisiae deletion strains, locus YOR069W, strain VPS5, active compounds read low 0.989 | S. cerevisiae deletion strains, locus YOR136W, strain idh2, active compounds read low 0.986 | S. cerevisiae deletion strains, locus YOR144C, strain elg1, active compounds read low 0.995 | S. cerevisiae deletion strains, locus YOR184W, strain ser1, active compounds read low 0.987 | S. cerevisiae deletion strains, locus YOR316C, strain cot1, active compounds read low 0.975 | S. cerevisiae deletion strains, locus YPL055C, strain LGE1, active compounds read low 0.956 | S. cerevisiae deletion strains, locus YPL241C, strain CIN2, active compounds read low 0.989 | S. cerevisiae deletion strains, locus YPR119W, strain clb2, active compounds read low 0.997 | S. cerevisiae deletion strains, locus YPR141C, strain kar3, active compounds read low 0.984 | S. cerevisiae deletion strains, locus YPR163C, strain tif3, active compounds read low 1 | S. cerevisiae deletion strains, locus YPR167C, strain met16, active compounds read low 0.987 | S. cerevisiae deletion strains, strain wtn01, active compounds read low 1 | S. cerevisiae strains, strain wild type, active compounds read low 0.987
